Out of some 310,000 compounds screened, about 3,300 (1.1%) were called active.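 Rule for the calls: active = B-score under library mean minus 3 SD, initial fluorescence not abnormally high, positive integrated signal ratio; inactive = the rest.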 Shown is part of a subset that was picked to be rich in actives.
These molecules were tested against Short transient receptor potential channel 6 (Mus musculus) (UniProt Q61143) (assay: mouse TRPC6 channel inhibitors, primary screen, cell-based, HEK293, membrane potential dye (AID 2553;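 for B-score: B-score derived from integrated fluorescence ratio over the kinetic read; more negative B-score means stronger inhibition of depolarization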)). Conditions: ACh-evoked depolarization, at 10 µM; stronger effect = lower value.
Short transient receptor potential channel 6 (Mus musculus), sequence (Q61143 whole entry, looked up): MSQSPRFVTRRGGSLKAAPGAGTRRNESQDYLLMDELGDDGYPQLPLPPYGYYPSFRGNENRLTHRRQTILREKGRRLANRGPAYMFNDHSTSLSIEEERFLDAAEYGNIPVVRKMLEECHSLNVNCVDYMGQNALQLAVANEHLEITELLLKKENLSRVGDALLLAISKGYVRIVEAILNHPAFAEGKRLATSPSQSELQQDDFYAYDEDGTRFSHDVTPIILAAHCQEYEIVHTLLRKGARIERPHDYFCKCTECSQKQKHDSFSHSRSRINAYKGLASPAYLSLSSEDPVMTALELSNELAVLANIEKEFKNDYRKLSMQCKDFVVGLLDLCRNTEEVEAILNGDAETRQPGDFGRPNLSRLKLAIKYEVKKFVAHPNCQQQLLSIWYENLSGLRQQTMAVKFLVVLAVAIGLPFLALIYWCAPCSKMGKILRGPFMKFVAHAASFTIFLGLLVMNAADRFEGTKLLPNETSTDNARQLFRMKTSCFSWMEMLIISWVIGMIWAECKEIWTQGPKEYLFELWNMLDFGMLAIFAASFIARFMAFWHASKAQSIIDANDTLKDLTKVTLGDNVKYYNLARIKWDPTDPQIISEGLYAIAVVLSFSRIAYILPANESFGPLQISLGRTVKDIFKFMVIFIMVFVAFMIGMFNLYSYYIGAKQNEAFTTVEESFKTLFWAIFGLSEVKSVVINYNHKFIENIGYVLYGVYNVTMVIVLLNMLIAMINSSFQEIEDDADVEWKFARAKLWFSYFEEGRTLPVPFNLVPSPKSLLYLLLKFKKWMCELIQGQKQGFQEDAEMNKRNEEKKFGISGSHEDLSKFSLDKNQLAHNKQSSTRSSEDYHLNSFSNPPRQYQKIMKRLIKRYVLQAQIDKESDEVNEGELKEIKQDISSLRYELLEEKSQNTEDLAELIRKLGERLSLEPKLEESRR

Structure (SMILES) | B-score
C=CC1=C(C(=O)O)N2C(=O)[C@@H](NC(=O)/C(=N/OCC(=O)O)c3csc(N)n3)[C@H]2SC1 | inactive
Cc1ccc(S(=O)(=O)C2(S(=O)(=O)c3ccc(C)cc3)CCCC2)cc1 | inactive
C/C(=N\Nc1ncc(Cl)cc1Cl)c1cccs1 | inactive
Cn1c(/C(C#N)=C2/CCCCCN2)nc2ccccc21 | -6.04 (active)
CCOC(=O)N1CCN(C(=O)c2ccc3c(c2)N(Cc2ccc(C)cc2)CCS3)CC1 | -7.3 (active)
CC1CC(C)CN(CC(=O)N2c3ccccc3CCc3ccccc32)C1 (stereo unspecified) | inactive
O=C(C1CCN(S(=O)(=O)Cc2ccccc2)CC1)N1CCCc2ccccc21 | -5.01 (active)
CCN(CC)CCNc1ccc(Cl)cc1[N+](=O)[O-] | inactive
O=C(CN(C(=O)CCC(=O)Nc1nccs1)c1ccc(F)cc1)NCc1ccc2c(c1)OCO2 | inactive
O=C(O)C1CCCCC1C(=O)N1CCN(S(=O)(=O)c2ccc(F)cc2)CC1 (stereo unspecified) | inactive
Cc1cc2c(=O)n(CC(=O)NCC(=O)Nc3ccc(C(C)C)cc3)cnc2s1 | inactive
Cc1ccc(S(=O)(=O)N2CCN(c3ccccc3)CC2)cc1C | inactive
Cc1cc(OCCCC(=O)NCCN2C(=O)S/C(=C\c3cccnc3)C2=O)ccc1Cl | inactive
CCC(C)NCCOCCOc1ccc(Br)cc1C (stereo unspecified) | -5.27 (active)
Cc1cc(=O)cc(C)n1-c1ccc(Cl)c(Cl)c1 | inactive
CN(C)c1ccc(C2Nc3ccccc3C(=O)N2NS(=O)(=O)c2ccccc2)cc1 (stereo unspecified) | inactive
COc1ccc(NC(=O)CCS(=O)(=O)c2cc3c(cc2Cl)NC(=O)CO3)cc1OC | inactive
COc1ccc(C(=O)C2CCCN(C(=O)c3cc(C)on3)C2)cc1F (stereo unspecified) | inactive
Cc1ccc(NC(=S)N(CCCN2CCC(C)CC2)Cc2ccco2)cc1 | inactive
Nc1c(N(CCO)C(=O)C2CCCCC2)c(=O)[nH]c(=O)n1Cc1ccccc1 | inactive
CCOC(=O)c1cn(CC(=O)Nc2ccc(C(C)C)cc2)nn1 | inactive
CN(CC(=O)Nc1ccccc1[N+](=O)[O-])Cc1ccc(Br)cc1 | -5.44 (active)
Cc1cccc(NC(=O)Nc2ccc3c(c2)OCO3)n1 | inactive
Cn1cnnc1Sc1ccc(CN2CCN(C3CCCC3)C(CCO)C2)o1 (stereo unspecified) | inactive
N#C/C(C(=S)Nc1ccccc1)=C1/NN=C(N2CCOCC2)N1c1ccccc1 | inactive
COC(=O)c1ccc(OC(=O)c2cnccn2)cc1 | inactive

Structure (SMILES) | B-score
Cn1c(=O)n(C)c2cc(C(=O)Nc3ccc(Br)cc3)ccc21 | inactive
COc1ccc(NC(=O)CN2C(=O)C(c3ccccc3)=NC23CCCCCC3)cc1OC | inactive
COc1ccc(/C=C/CN2CCCC(C(=O)c3cc(F)ccc3F)C2)cc1 (stereo unspecified) | inactive
CN1CCN(C(=O)c2ccc(NS(=O)(=O)c3ccccc3)cc2)CC1 | inactive
Cc1nc2ccc(C(=O)N3CCN(c4ccccc4)CC3)cc2s1 | inactive
O=C(NCCc1c[nH]c2ccccc12)c1cccc(Br)c1 | inactive
CCCn1nc(NC(=O)C(C)C)c2cc3cc(OC)ccc3nc21 | inactive
CCCN=C1NC(=O)C(CC(=O)NCCc2ccc(OC)c(OC)c2)S1 (stereo unspecified) | inactive
CCOC(=O)c1sc2nc(CSCC(=O)OCc3ccc(C(=O)OC)o3)[nH]c(=O)c2c1C | -12.7 (active)
O=C(Nc1ccc(Br)cc1F)C1CC(=O)N(C2CCCCC2)C1 (stereo unspecified) | inactive
S=C(Nc1ccc(Cl)cc1Cl)N1CCCC1 | inactive
COc1ccc(-c2cc(C(=O)N(C)Cc3ccccc3)c3ccccc3n2)cc1 | inactive
CCC(c1nnnn1C1CCCC1)N1CCN(C(=O)c2ccco2)CC1 (stereo unspecified) | inactive
CCOC(=O)c1sc2nc(CSc3ccccc3)[nH]c(=O)c2c1C | inactive
Cc1ccccc1N1CCN(S(=O)(=O)c2ccc3ccccc3c2)CC1 | inactive
N#Cc1cccc(CSc2ncnc(N)n2)c1 | inactive
Cc1ccc(C(C(=O)NCC2CCCO2)N(C(=O)c2snc(C(N)=O)c2N)c2ccc(C(C)C)cc2)o1 (stereo unspecified) | inactive
CN1CCN(S(=O)(=O)c2cccc(C(=O)N3CCc4ccccc43)c2)CC1 | inactive
COCc1ccc(CN2CCC(Oc3ccc(C(=O)NCc4ccccn4)cc3)CC2)o1 | inactive
Cc1ccc(OCCOc2cccc(/C=N/NC(N)=O)c2)cc1 | inactive
COc1ccc(C(=O)C2CCCN(Cc3ccc4nonc4c3)C2)c(C)c1 (stereo unspecified) | inactive
COc1ccc(CC(=O)N[C@@H](CCSC)c2nc3ccccc3[nH]2)cc1 | inactive
CSCCC(NC(=O)c1cc([N+](=O)[O-])cc([N+](=O)[O-])c1)c1nc2ccccc2[nH]1 (stereo unspecified) | inactive
O=C(Nc1ccccc1-c1nc2ccccc2[nH]c1=O)c1cccs1 | inactive
COc1ccc(COCCN2CCN(S(=O)(=O)c3ccccc3)CCC2=O)cc1 | inactive
Cc1ccccc1Nc1scc(-c2ccc(Br)cc2)[n+]1-c1ccccc1C | inactive

Structure (SMILES) | B-score
Cc1cccn2c(=O)c3cc(C#N)c(=O)n(CCCN4CCOCC4)c3nc12 | -15.8 (active)
Cc1cc(C)c2nc(-c3ccco3)cc(C(=O)O)c2c1 | inactive
COC(=O)c1c(-c2cccs2)csc1NC(=O)CSc1ncnc2sc(C)c(C)c12 | inactive
CC(C)(C)NCC(O)COc1cccc2[nH]c(=O)[nH]c12 (stereo unspecified) | inactive
COC(=O)c1ccccc1NC(=O)C1CCN(S(=O)(=O)c2cc(OC)ccc2OC)CC1 | -5.1 (active)
Cc1cc(C)c(S(=O)(=O)NCCCN2CCOCC2)cc1Br | inactive
Cc1ccc(S(=O)(=O)N2CCN(C(=O)c3ccc(-n4cncn4)c([N+](=O)[O-])c3)CC2)cc1 | inactive
COc1ccccc1N1CC(C(=O)Nc2nnc(SCC(=O)NC(C)C)s2)CC1=O (stereo unspecified) | inactive
Cc1cc(Br)ccc1NC(=O)CN(C)C(=O)CN1C(=O)NC2(CCCC2)C1=O | inactive
O=C(CN1C(=O)S/C(=C\c2ccccc2Cl)C1=O)NC1C=CS(=O)(=O)C1 (stereo unspecified) | inactive
Cc1ccccc1NC(=O)CNc1ccccc1N1CCCCC1 | -6.42 (active)
Cc1cccc(NC(=S)Nc2ccc(Cl)c(Cl)c2)c1 | inactive
Cc1cc(Nc2ccc(Cl)cc2)nc(N2CCOCC2)n1 | inactive
CCCc1cc(=O)oc2c(C)c(O)c(CN3CCCCC3)cc12 | -5.62 (active)
Nc1nc(NCCCN2CCOCC2)nc(Nc2ccccc2)c1[N+](=O)[O-] | inactive
c1ccc(C2CNCc3c2ccc2ccccc32)cc1 (stereo unspecified) | -5 (active)
O=C1c2ccccc2C(=O)c2c1cccc2N1CCN(C/C=C/c2ccccc2)CC1 | inactive
COCc1ccc(C(=O)N2CCc3c([nH]c4ccccc34)C2c2ccccn2)s1 (stereo unspecified) | inactive
O=C(O)c1ccc(NC(=O)c2ccc(COc3ccc(Cl)cc3)o2)cc1 | -5.87 (active)
N=c1c2c3c(sc2ncn1N)CCCC3 | inactive
Cc1cc2oc3ccc(NCCC4CCCN4C)cc3c(=O)c2cc1C (stereo unspecified) | -9.21 (active)
CCOC(=O)C1=C(CSc2nnnn2C)N(C)C(=O)NC1c1ccccc1 (stereo unspecified) | inactive
O=C(CCN1CCCO1)N1CCCC(N2CCN(c3cccc(C(F)(F)F)c3)CC2)C1 (stereo unspecified) | inactive
Cc1ccc2[nH]cc(CCNC(=O)C3CCCCC3)c2c1 | inactive
CCOc1cccc(/C(O)=C2/C(=O)C(=O)N(CCOC)C2c2ccncc2)c1 (stereo unspecified) | inactive
CC(=O)c1ccc(N2CCN(C(=O)C3CCN(S(=O)(=O)c4ccc5c(c4)CC(C)N5C(=O)C4CC4)CC3)CC2)cc1 (stereo unspecified) | inactive

Structure (SMILES) | B-score
C=C(C)c1cccc(C(C)(C)NC(=O)N2CCN(c3ncccn3)CC2)c1 | inactive
FC(F)(F)c1nc(-c2ccccc2)ncc1-c1nnnn1-c1ccccc1 | inactive
OCCC1CN(Cc2ccc3nsnc3c2)CCN1C1CCCC1 (stereo unspecified) | -6.69 (active)
CC(C)c1cc(C(=O)N/N=C/c2ccoc2)c(O)c(C(C)C)c1 | inactive
O=C(Nc1ccccc1[N+](=O)[O-])C1C(c2ccccc2)=C1c1ccccc1 | inactive
CN(C)CCOC(=O)C(c1ccccc1)C1(O)CCCC1 (stereo unspecified) | -7.55 (active)
CCCCCOc1ccc(CSC2=NCCN2)cc1[N+](=O)[O-] | -7.13 (active)
Cn1c(=O)n(C)c2cc(C(=O)Nc3ccc4c(c3)OCO4)ccc21 | -7.03 (active)
O=S(=O)(c1cccc(Cn2nnc(-c3ccc(F)cc3)n2)c1)N1CCOCC1 | -5.77 (active)
O=S(=O)(NCc1ccc(Cl)cc1Cl)c1cccs1 | inactive
Oc1c(Cl)cc(Cl)c(Cl)c1Cc1c(O)c(Cl)cc(Cl)c1Cl | -7.71 (active)
O=C(c1ccc(CS(=O)(=O)c2ccccc2)o1)N1CCN(c2ccccc2)CC1 | inactive
O=C(CN1CCOCC1)Nc1ccc(NC(=O)CN2CCOCC2)c(Cl)c1 | inactive
O=C(Nc1cccc2ccccc12)N1CCN(Cc2ccc3c(c2)OCO3)CC1 | inactive
COc1ccc(CC(=O)Nc2c(C(N)=O)oc3ccccc23)cc1 | inactive
CC(C)C(c1nnnn1CCc1ccccc1)N1CCN(C(=O)c2ccco2)CC1 (stereo unspecified) | -6.03 (active)
CNC(=O)c1ccsc1NC(=O)c1ccc(S(=O)(=O)N2CCOCC2)cc1 | inactive
Cc1cc(Cl)ccc1C(=O)C1CCCN(C(=O)c2nonc2C)C1 (stereo unspecified) | inactive
COc1ccc(CNC(=O)C(=O)NCC2OCCN2C(=O)c2ccc(OC)cc2)cc1 (stereo unspecified) | inactive
c1ccc(-n2nnnc2-c2cccnc2)cc1 | inactive
CC(C)c1ccc(NC2CCCN(C(=O)c3ccncc3)C2)cc1 (stereo unspecified) | inactive
C=CCNC(=O)c1ccccc1NC(=O)c1ccc(Cl)c(S(=O)(=O)Nc2cccc(C)c2C)c1 | inactive
Cc1cc(NC(=O)CN2CCCCC2C)nc2c1c(=O)oc1ccccc12 (stereo unspecified) | inactive

Source: PubChem BioAssay AID2553 (Johns Hopkins Ion Channel Center, 2010)
